Results from PubChem BioAssay.
Several values for one entry are separate records, joined by “and”; a condition that tells them apart may be missing. Equal entries are not always repeated. Activity calls are given as the source filed them.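 How the source made its calls, unless noted: active means mean z-score across replicates of 1.96 or higher in either the MELAS or the Rieske mutant cell line; inactive means the rest.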

What was measured:
[1] = circadian clock period modulators, cell-based, LOPAC library, luminescence reporter (AID 2774; call rule not given here;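 further: values are relative to mean of DMSO wells on each plate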); details: circadian reporter cells, at 7 µM, actives lie on both sides
[2] = liver-stage malaria parasite growth inhibition, primary screen, cell-based, HepG2, luciferase luminescence, HepG2 viability (AID 624349; in the data active means parasite load remaining mostly below about 12%, no sharp cut-off; inactive means mostly above about 10%;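 further: 100% = mean of DMSO negative control wells on the same plate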); details: P. berghei liver stage in HepG2, luciferase luminescence, concentration not given here; parasite load remaining: stronger effect = lower value; viability: measured here: HepG2 viability without parasites
[3] = stimulators of nuclear beta-catenin in C2C12, primary screen, imaging, WNT3A-conditioned medium, mouse C2C12, NPC library (AID 1117326; in the data active means nuclear beta-catenin stimulation mostly above about 4.2%, no sharp cut-off; inactive means mostly below about 10%; further: reference of the scale not given here); details: stronger effect = higher value
[4] = stimulators of insulin release from INS-1E, primary screen, cell-based, 5 mM glucose, NPC library (AID 1117329;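 active means compound raises insulin release from rat beta cells at 5 mM glucose, no numeric limit stated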; further: reference of the scale not given here); details: rat INS-1E insulin secretion, at 10 µM, stronger effect = higher value
[5] = growth inhibition of GSK3B-pretreated HCT116 cells – cell-based, CellTiter-Glo, 0.2 to 20 µM (AID 1117336;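 active means compounds lowering colon cancer cell viability after pretreatment blocking the GSK3B kinase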); details: HCT116 viability after GSK3B inhibitor, at 20 µM, stronger effect = higher value
[6] = inhibition of endothelial tube formation, primary screen, imaging, VEGF stimulated, CD31 staining, tube area, NPC library (AID 1117340;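 active means compound that reduces growth-factor-driven endothelial tube area in a mixed cell culture, no cutoff stated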); details: VEGF-stimulated ADSC/ECFC co-culture, at 10 µM, stronger effect = higher value
[7] = glucagon-like peptide 1 release enhancers, primary assay, NCI-H716 cell line, NPC library (AID 1117341;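 active means compound raises GLP1 secretion from the human gut endocrine cells, with no numeric limit stated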; further: reference of the scale not given here); details: NCI-H716 cells, at 10 µM, stronger effect = higher value
[8] = HCT116 colon cancer cell growth inhibition, primary screen, CellTiter-Glo luminescence, NPC library (AID 1117342;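 active means compounds that lower survival of HCT116 colon cancer cells in the luminescence readout, no numeric limit stated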); details: at 20 µM (top of the series)
[9] = CellTiter-Glo luminescent readout of SW480 viability loss, NPC library primary (AID 1117343;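 active means compounds that lower viability of the colon cancer cells in the luminescence readout, with no numeric limit stated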); details: CellTiter-Glo luminescence; at 20 µM (top of the series) unless noted
[10] = decreased DLD-1 cellular survival, CellTiter-Glo luminescent readout, NPC compound collection, primary HTS (AID 1117346;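 active means compounds that lower survival of DLD-1 colon cancer cells in the luminescence readout, no cutoff given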); details: DLD-1 viability, CellTiter-Glo luminescence; at 20 µM (top of the series)
[11] = sensitizers of A549 cells to miR-34 induction, primary screen, imaging, A549 dox-inducible miR-34, nuclei and caspase counts (AID 1347080;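 active means compounds whose cell count with miR-34 switched on is under 0.7 times the count with it off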); details: A549 miR-34 inducible, Hoechst nuclei count, 48 h
[12] = survival rescue of mitochondrial mutant cells in low glucose, primary screen, MELAS cybrids, Rieske KO mouse fibroblasts, CellTiter-Glo (AID 1508586);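 further: z relative to plate mean and SD of compound and empty wells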
[13] = viability rescue of complex I mutant cybrids, primary screen, cell-based, galactose medium, ATP luminescence (AID 1645843;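 active means z-score of at least 1.8 in each of two replicates, scored against plate mean and spread of sample wells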;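 further: positive z means more ATP and so rescue of galactose-driven cybrid death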); details: complex I mutant cybrid cells, 72 h, stronger effect = higher value
[14] = stronger effect = lower value, cell number ratio, induced over uninduced
[15] = measured here: relative caspase fold change +Dox/-Dox
[16] = measured here: total cells with miR-34 induction, stronger effect = lower value
[17] = measured here: total cells without miR-34 induction
[18] = MELAS cybrid survival, CellTiter-Glo 48 h, stronger effect = higher value
[19] = Rieske KO mouse fibroblast survival, CellTiter-Glo 72 h

Compound	period change [1]	parasite load remaining [2]	viability [2] [%]	nuclear beta-catenin stimulation ([3]; at 10 µM)	nuclear beta-catenin stimulation ([3]; stimulation, at 2 µM) [%]	insulin secretion stimulation [4]	viability decrease [5]	tube area decrease [6]	GLP1 secretion stimulation [7]	inhibition of viability [8]	viability decrease (inhibition) [9]	viability decrease (inhibition) [10]	fold change [11, 14]	fold change [11, 15]	cell count [11, 16]	cell count [11, 17]	z-score [12, 18]	z-score [12, 19]	z-score [13]
O=c1[nH]c2ccccc2n1CCCN1CCN(C(c2ccccc2)c2ccccc2)CC1	0.15 h (inactive)	29.6% (inactive)	106	2.7% (inactive)	2	1.95% (inactive)	72% (active)	20.5% (inactive)	1.4% (inactive)	76.3% (active)	110% (active)	78.8% (active)	0.906 (inactive)	1.22	8130	8980	-0.355 (inactive)	-0.351	-1.56 (inactive)
O=c1[nH]c(=O)c2[nH]c(=O)[nH]c2[nH]1				-2.4% (inactive)	-1.6	-0.2% (inactive)	-5.9% (inactive)	8.1% (inactive)	-2.2% (inactive)	-5.8% (inactive)	-9.2% (inactive)	9.1% (inactive)	0.877 (inactive)	0.666	8320	9490	0.618 (inactive)	0.253	0.705 (inactive)
O=C(O)Cc1cccc2ccccc12				-0.7% (inactive)	0.6	-1.5% (inactive)	-6.45% (inactive)	0% (inactive)	1.9% (inactive)	12.9% (inactive)	39.8% (inactive)	-0.4% (inactive)	0.971 (inactive)	1.32	8040	8280	0.391 (inactive)	-0.24	0.46 (inactive)
COC(=O)C1=C(C#N)NC(C)=C(C(=O)OC(C)C)C1c1cccc([N+](=O)[O-])c1 (stereo unspecified)				-1.3% (inactive)	2.3	-0.1% (inactive)	9.8% (inactive)	9.9% (inactive)	-3.9% (inactive)	56.2% (active)	65.8% (active)	29.6% (active)	0.976 (inactive)	0.643	7820	8010	-0.465 (inactive) and 0.607 (inactive)	0.162 and 0.638	
Nc1c(CC(=O)O)cccc1C(=O)c1ccccc1				0.8% (inactive)	0.5	-0.2% (inactive)	-2.3% (inactive)	-6.1% (inactive)	2.5% (inactive)	0.4% (inactive)	0.2% (inactive)	-11.2% (inactive)	0.914 (inactive)	0.966	7840	8580	-0.237 (inactive)	-0.172	
